Source: PubChem BioAssay
ELG1 repair inh: qHTS screen for small molecules that inhibit ELG1-dependent DNA repair in human embryonic kidney (HEK293T) cells expressing luciferase-tagged ELG1; HEK293T ELG1-luciferase reporter, luminescence, 16 h; DNA damage induced by 5-fluorouridine; Potency, µM (highest dose often 46.1 µM), inactives show top-dose activity change, negative = inhibition, hits mostly inhibitors; 330,000 compounds, 2.3% hits; AID 504467, 2011; further: potency means the concentration at half of the fitted maximal effect; nearly all actives have a fitted effect of over 55% in size
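Quantitative HTS, concentration-response format. 2,000 cells/well co-treated with 5-fluorouridine and compound, 16 hr in 5% CO2 at 37 °C; ONE-Glo luminescence read after 30 min.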
TSHR antagonist: Antagonists of the Thyroid Stimulating Hormone Receptor: HTS campaign | 330,000 compounds, 0.2% hits | Thyrotropin receptor (Homo sapiens), P16473 | AID 504810, 2011 | activity change, negative = inhibition, % at 11.5 µM | TSHR-expressing cells, TSH-stimulated cAMP HTRF, 2 h; hits give low values;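 active means activity change below a set negative limit, meaning inhibition stronger than a set level, cut at about -70% in these data; inconclusive means activity change between two set negative limits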
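TSHR-expressing cells, 200/well, pre-treated with compound, then stimulated with EC80 TSH (4nM final) for 2 hours at 37 deg C. cAMP measured by competitive HTRF: anti-cAMP cryptate antibody in lysis buffer plus cAMP-d2, read after 30 minutes at room temperature.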
B2AR arrestin: qHTS assay of beta-arrestin-biased ligands of beta2-adrenergic receptor; 330,000 compounds, 0.02% hits; Potency, µM (top dose mostly 46.1 µM), for the others: at the highest dose activation, actives largely listed as activators; AID 492947, 2010; Beta-2 adrenergic receptor (Homo sapiens), P07550; beta-arrestin recruitment to beta2AR, cell-based reporter;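 further: potency means the concentration at half of the fitted maximal effect; 0% = DMSO controls and full agonism = EC100 isoproterenol or metaproterenol; nearly all actives have a fitted effect of over 65% in size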
Target sequence (P07550 whole entry, looked up): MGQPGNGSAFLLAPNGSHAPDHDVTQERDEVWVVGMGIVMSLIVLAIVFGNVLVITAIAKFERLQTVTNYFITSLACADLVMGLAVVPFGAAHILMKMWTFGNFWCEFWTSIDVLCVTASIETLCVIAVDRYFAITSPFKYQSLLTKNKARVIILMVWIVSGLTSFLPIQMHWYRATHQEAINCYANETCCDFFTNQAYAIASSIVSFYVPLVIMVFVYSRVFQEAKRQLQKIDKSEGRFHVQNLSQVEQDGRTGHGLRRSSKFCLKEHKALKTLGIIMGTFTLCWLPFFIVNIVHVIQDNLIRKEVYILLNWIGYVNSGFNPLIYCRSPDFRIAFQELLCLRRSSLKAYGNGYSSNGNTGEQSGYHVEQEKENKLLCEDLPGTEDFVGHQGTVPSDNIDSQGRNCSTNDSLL
VP16 counter: VP16 counterscreen qHTS for inhibitors of ROR gamma transcriptional activity | Potency, µM (highest dose often 53.6 µM), without a hit: at the highest dose activity, negative = inhibition, actives largely listed as inhibitors | Drosophila S2 Gal4-VP16 UAS-luciferase, luminescence, 20 h | 310,000 compounds, 3.5% hits;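 further: Gal4-VP16 expression switched on by copper sulfate through the metallothionein promoter; potency means the concentration at half of the fitted maximal effect; nearly all actives have a fitted effect of over 50% in size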
RORg inh: qHTS for inhibitors of ROR gamma transcriptional activity; Drosophila S2 Gal4-RORgamma UAS-luciferase reporter, 20 h; Nuclear receptor ROR-gamma (Mus musculus), P51450; Potency, µM (titrated, usually from 53.6 µM), for inactives: at the highest dose activity change, negative = inhibition, hits mostly inhibitors; 310,000 compounds, 5.4% hits; further: potency means the concentration at half of the fitted maximal effect; nearly all actives have a fitted effect of over 60% in size
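Luciferase reporter read in Schneider cells carrying Gal4-RORγ (mouse) and UAS-Photinus luciferase; cells given compound 1 h before 700 uM copper sulfate induction, then incubated 20 h at ambient temperature.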
Active calls of the source: *; ? = inconclusive; / = not tested or not shown; [ ] = dose if it differs, or a comment. The list is not random: actives were taken first. Their share in the collection is about 7.5%. Unless noted, the call rests on the fitted dose curve; in most records, active means well fitted curve in the direction sought with a large enough effect; inconclusive means small, poorly fitted or top-dose-only effect, or another doubt; inactive means no such curve, though single readings can be large; an effect the other way counts as inactive or inconclusive. Unless noted, on the % scale 0 is the no-effect control and ±100 the full control effect.

SMILES | ELG1 repair inh | TSHR antagonist | B2AR arrestin | VP16 counter | RORg inh
O=C(CSc1nnnn1-c1cccc(O)c1)NC1CC1 | -8.2% | -2.2 | -0.2% | 6.2% | 8.8%
CCCc1nn(-c2ccccc2)c2c1C(c1cccs1)C(C#N)=C(N)O2 (centres undefined) | ? | -12.9 | 0.2% | 1.4% | 12.6µM*
CC1CCN(C(=O)c2ccc(CNS(=O)(=O)c3ccc(C(C)(C)C)cc3)cc2)CC1 | ? | -11.3 | -0.6% | / | /
O=C(NN1C(=O)c2cc(Br)ccc2NC1c1cc(Br)cc(Br)c1O)c1ccncc1 (centres undefined) | 6.4% | -7.0 | -0.4% | 7.94µM* | 5.01µM*
CO/N=C(\C(=O)N[C@@H]1C(=O)N2C(C(=O)[O-])=C(C[n+]3cccc4c3CCC4)CS[C@H]12)c1csc(N)n1 | / | / | / | 2.0% | 4.7%
C=CCn1c(NCCc2ccccc2)nc2c1c(=O)n(C)c(=O)n2C | ? | -17.6 | -0.4% | ? | 0.0%
COC(=O)C1=C(C)N(Cc2ccccc2)C(=NCc2ccc(OC)cc2)N[C@H]1c1ccc(Br)cc1 | / | -4.8 | -1.6% | 0.3% | -8.1%
Cc1ccc(Cl)cc1NC(=O)CSc1nnc(C)n1-c1ccccc1 | -16.3% | -13.6 | -0.1% | 5.62µM* | 3.98µM*
COC(=O)c1[nH]c2ccc(Br)cc2c1NC(=O)CN1CCCc2ccccc21 | 8.2µM* | -13.7 | -0.2% | -0.1% | 41.3%
COc1ccc(-c2nn(-c3ccccc3)cc2/C=N/Nc2cccc(C(=O)O)c2)cc1 | ? | 8.3 | -0.6% | -3.3% | ?
COc1ccc(/C=C2\CCc3c2nc2ccccc2c3C(=O)O)cc1OC | ? | -2.7 | 4.5% | 11.2µM* | 8.91µM*
CC(C)C1/C(=N/O)CC(c2ccccc2)NC1c1ccccc1 (centres undefined) | 16.4µM* | 11.3 | 3.0% | 2.2% | 8.5%
COc1ccc(NCc2ccc([N+](=O)[O-])s2)c(OC)c1 | -1.1% | -5.8 | 1.6% | 11.2µM* | 12.1%
Nc1ccc(-c2nc3ccc(C(=O)O)cc3s2)cc1 | ? | -3.8 | -1.1% | 0.631µM* | 0.562µM*
O=C(NNC(=O)c1ccccc1OCc1ccc(F)cc1)c1ccncc1 | 1.0% | 8.2 | 0.0% | / | /
COc1ccc(CNC(=S)Nc2ccc(Br)cc2)cc1 | -5.1% | -12.3 | 3.6% | 11.2µM* | 10µM*
CCNc1ccc(Br)cc(C(=O)/C=C/c2ccc(Cl)cc2)c1=O | 20.6µM* | -6.6 | 0.6% | ? | -35.5%
Cc1ccc(/C=c2/sc3n(c2=O)CCCN=3)o1 | ? | -0.7 | 0.1% | ? | 7.08µM*
COc1cccc(CNC(=O)N2CCN(S(=O)(=O)c3ccc(C)cc3)CC2)c1 | 4.6% | 13.9 | -0.4% | -1.6% | -25.9%
CC(=O)Nc1sc(N/N=C/c2ccc(O)cc2)nc1-c1ccc(C)cc1 | ? | 4.1 | -0.2% | 3.1% | -28.5%
O=c1c2cc(Br)ccc2nc2n1CCCCC2 | ? | 2.8 | -0.2% | -0.7% | 24.6%
C/C(=N\NC(=O)CSCc1ccccc1Cl)c1cc(O)ccc1O | 18.3µM* | -6.5 | 0.4% | 11.2µM* | 5.01µM*
Cc1ccc(C)c2[nH]c(=O)c(CN(Cc3nnnn3C3CCCCC3)CC3CCCO3)cc12 (centres undefined) | ? | 34.1 | -0.5% | -21.4% | 37.8%
S=C(NCCc1ccccc1)NCCc1ccccc1 | ? | -10.8 | 0.5% | 10µM* | 7.08µM*
COC(CNC(=O)CN1CCN(Cc2ccc(F)cc2Cl)C1=O)OC | 4.0% | 0.9 | 0.9% | 0.0% | 1.7%
SMILES | ELG1 repair inh | TSHR antagonist | B2AR arrestin | VP16 counter | RORg inh
CCOc1ccccc1NC(=O)C(NCCc1ccc(OC)cc1)c1ccccc1 (centres undefined) | ? | -73.2* | -0.1% | -5.6% | 7.3%
O=C(NCC(=O)N(c1cccc(F)c1)C(C(=O)NCC1CCCO1)c1ccccc1)c1ccco1 (centres undefined) | -23.8% | 4.9 | -0.3% | 3.3% | 6.31µM*
COc1ccc(-c2nc(CS(=O)CC(=O)NC(C)CCc3ccccc3)c(C)o2)cc1OC (centres undefined) | 18.3µM* | -3.0 | -1.1% | -5.4% | 11.1%
CC(C)(C)NC(=O)C[C@H]1C[C@H](C(=O)N2CCOCC2)[C@@]2(CCC3CCCC3)c3[nH]c4cc(-c5ccco5)ccc4c3CCN2C1=O | 5.8% | -7.2 | -0.5% | / | /
Cc1ccc(NC2=C/C(=N\S(=O)(=O)c3cccs3)c3ccccc3C2=O)c(C)c1 | ? | -36.0 | 0.2% | ? | ?
COC(=O)NC(/C(C(=O)OC)=C(\C)NCc1ccccc1)c1ccc(Cl)cc1 (centres undefined) | / | / | / | 0.2%[10 µM] | 2.7%[10 µM]
COc1ccc(C)cc1-n1nnnc1SCc1cc(=O)n2cc(C)ccc2n1 | 17.8µM* | ? | -0.8% | -5.7% | -2.6%
O=C(COc1ccccc1-c1ccccc1)N/N=C/c1cccnc1 | -3.2% | -2.0 | -0.4% | -9.5% | 0.9%
COc1ccc(-c2cc(C(=O)NCCCN3CCCC3=O)c3ccccc3n2)cc1 | ? | -4.7 | -0.2% | / | /
COc1ccc(C2=Nn3c(nnc3-c3cc(OC)ccc3OC)SC2)cc1 | / | / | / | -3.4% | 10.9%
CN(C)c1ccc(C(=O)Nc2nnc(C3=COCCO3)o2)cc1 | ? | -3.5 | 0.0% | 2.82µM* | 1.58µM*
COc1cccc(-c2c(C(=O)N/N=C/c3ccoc3)nnn2-c2nonc2N)c1 | 9.7% | -2.1 | 5.4% | ? | 12.6µM*
COc1ccc(Cn2c(O)c(C=Nc3ccc(O)cc3)c3ccccc3c2=O)cc1 | 23.1µM* | -13.6 | 3.4% | -28.0% | 1.0%
Cc1nc2ccccn2c1C(=O)NNS(=O)(=O)c1ccc(C(C)(C)C)cc1 | ? | -25.1 | -0.6% | 15.8µM* | 17.3%
O=C(O)c1[nH]c2ccc([N+](=O)[O-])cc2c1-c1ccccc1 | ? | -12.0 | -0.9% | 0.5% | 8.4%
CC[C@H](C)[C@H](NC(=O)[C@H](CC(=O)O)NC(=O)[C@H](CC(C)C)NC(=O)[C@H](NC(C)=O)C(c1ccccc1)c1ccccc1)C(=O)N[C@H](C(=O)N[C@@H](Cc1c[nH]c2ccccc12)C(=O)O)[C@@H](C)CC | / | / | / | 8.5% | 19.4%
Cc1cccc(OCC(=O)Nc2ccc3c4c(cccc24)CC3)c1C | ? | 10.2 | -0.4% | -29.0% | -3.9%
O=C(COC(=O)Cc1ccccc1)NCc1ccc2c(c1)OCO2 | 19.2% | 4.0 | -1.0% | / | /
CC1(C)Cc2c(c(-c3ccco3)nc3sc4c(NCCCO)ncnc4c23)CO1 | 13µM* | 3.8 | 0.2% | -4.3% | -8.9%
Cc1cnc(NC(=O)CSc2nnc(COc3ccccc3)o2)s1 | 24.5% | -11.5 | -0.7% | -2.9% | -30.8%
O=C(O)c1ccc2nc(-c3ccccc3)sc2c1 | ? | -7.9 | -1.2% | 2.51µM* | ?
O=C(/C=C/c1ccco1)NCc1ccccn1 | ? | 6.6 | 10.5% | 1.7% | 4.47µM*
CC(C)OC(=O)C[C@H](NC(=O)OC(C)(C)C)c1ccccc1 | / | / | / | -6.1%[10 µM] | 1.5%[10 µM]
